# Rows were chosen to be rich in hits. Some 0.87% of all compounds tested hit in one or more screens of this group.
# RECQ1 inh: inhibitors of human RECQ1 DNA helicase; Potency, µM (titrated, usually from 57.3 µM), without a hit: top-dose activity, negative = inhibition, hits mostly inhibitors; AID 2549; P46063; actives 0.54% (n = 240,000); RECQ1 DNA unwinding, red fluorescence kinetic read;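 also: plate controls were vehicle for no effect and no enzyme for full effect; nearly all actives have a fitted effect of over 30% in size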
#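 50 nM RECQ1T1 preincubated 15 min with compound in Tris pH 8.0 buffer with MgCl2, DTT, Tween-20 and 2.5 ug/ml poly(dI-dC); started with 200 nM TAMRA/BHQ-2 forked duplex and 2 mM ATP. Unwinding read as fluorescence (525/598 nm), two reads 2 h apart.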
# FEN1 inh: inhibitors of human flap endonuclease 1; Recombinant FEN1 flap cleavage, fluorescence, 15 min; Potency, µM (doses to about 114 µM), inactives show top-dose activity change, negative = inhibition, usual class: inhibitors; actives 0.35% (n = 390,000); also: nearly all actives have a fitted effect of over 65% in size
# Target sequence (P39748 whole entry, looked up): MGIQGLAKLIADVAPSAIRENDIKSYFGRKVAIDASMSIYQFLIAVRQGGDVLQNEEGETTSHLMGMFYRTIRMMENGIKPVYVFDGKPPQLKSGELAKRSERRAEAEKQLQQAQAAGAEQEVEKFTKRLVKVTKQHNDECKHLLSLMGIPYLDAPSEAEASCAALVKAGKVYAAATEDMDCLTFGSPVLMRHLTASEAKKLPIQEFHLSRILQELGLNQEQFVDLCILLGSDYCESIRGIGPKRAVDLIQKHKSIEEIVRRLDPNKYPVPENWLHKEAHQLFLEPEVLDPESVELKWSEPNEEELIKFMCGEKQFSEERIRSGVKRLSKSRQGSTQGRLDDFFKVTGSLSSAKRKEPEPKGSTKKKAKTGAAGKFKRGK
#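 Concentration–response screening of FEN1 (10 nM): 15 min compound preincubation at room temperature, reaction started with 50 nM substrate and read at 0 and 15 min. Corrected, normalized data were fitted by a four-parameter Hill equation.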
# BLM helicase inh: blocks DNA unwinding by human BLM helicase | recombinant BLM DNA unwinding, fluorescence dequenching | P54132 | Potency, µM (doses to about 56.1 µM), for the others: at the top dose activity change, negative = inhibition, usual class: inhibitors | AID 2528 | actives 0.2% (n = 350,000);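 also: plate controls were vehicle for no effect and no enzyme for full effect; nearly all actives have a fitted effect of over 35% in size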
# WRN inhibitor: WRN helicase (human) inhibition; Q14191; WRN helicase unwinding, fluorescent forked duplex, kinetic; Potency, µM (titrated, usually from 114 µM), for the others: at the highest dose activity change, negative = inhibition, actives largely listed as inhibitors; actives 0.46% (n = 360,000); AID 651768; also: nearly all actives have a fitted effect of over 55% in size
#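 WRN at 20 nM final was preincubated with compound for 15 min at room temperature; reaction started with 100 nM forked duplex oligonucleotide carrying fluorophore and quencher plus 2 mM ATP (final). Unwinding followed kinetically by red fluorescence (ex 525/em 598 nm).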
# APEX1 inh: APE1 (human) endonuclease inhibition | recombinant APE1, TAMRA/BHQ-2 abasic DNA cleavage fluorescence | Potency, µM (titrated, usually from 65.8 µM), for inactives: at the highest dose activity change, negative = inhibition, hits mostly inhibitors | actives 0.35% (n = 350,000);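 also: plate controls were vehicle for no effect and reference inhibitor for full effect; nearly all actives have a fitted effect of over 55% in size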
# Target sequence (P27695 whole entry, looked up): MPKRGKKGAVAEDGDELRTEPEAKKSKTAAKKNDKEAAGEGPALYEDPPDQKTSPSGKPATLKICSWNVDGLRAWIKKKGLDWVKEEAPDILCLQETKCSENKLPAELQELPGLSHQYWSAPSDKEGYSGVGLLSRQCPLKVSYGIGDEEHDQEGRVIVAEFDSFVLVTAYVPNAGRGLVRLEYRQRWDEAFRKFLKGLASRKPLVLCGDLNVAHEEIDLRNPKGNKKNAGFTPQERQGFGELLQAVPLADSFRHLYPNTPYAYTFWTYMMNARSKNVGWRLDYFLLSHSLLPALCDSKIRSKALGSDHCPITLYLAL
#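 APE1 at 0.75 nM final was preincubated with compound 15 min at room temperature, then 50 nM double-stranded THF abasic-site substrate (5'-TAMRA/3'-BHQ-2) was added. Fluorescence (ex 525/em 598 nm) was read kinetically; third-minus-first read gave activity.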
# Active calls of the source: *; i = inactive; ? = inconclusive; / = no result given; [ ] = remark or other dose. Calls follow the shape of the dose curve; as a rule, active = well fitted curve in the direction sought with a large enough effect; inconclusive = small, poorly fitted or top-dose-only effect, or another doubt; inactive = no such curve, though single readings can be large; an effect the other way counts as inactive or inconclusive. Unless noted, % is scaled to controls: 0 for no effect and ±100 for the full control effect; potency is read from the fitted curve at half-maximal effect.
SMILES,RECQ1 inh,FEN1 inh,BLM helicase inh,WRN inhibitor,APEX1 inh
O=C(O)CCN1C(=O)/C(=C2\C(=O)N(Cc3ccccc3Cl)c3ccccc32)SC1=S,/,/,-20.6%,/,7.52µM*
COCCN1C(=O)c2[nH]nc(-c3ccccc3O)c2C1c1ccc(Cl)c(Cl)c1 (centres undefined),/,-4.4%,-5.6%,/,/
Cc1cccc(/C=C(\C(=O)O)c2ccc(S(=O)(=O)N3CCCC3)s2)c1,/,0.8%,/,?,11.9µM*
O=C(CCN1CCc2ccccc2C(c2ccccc2)C1)c1ccc2c(c1)OCCO2 (centres undefined),i,17.3%,-5.4%,44.7µM*,19.0%
CCN(CC)CCCNC(=O)c1cc2c(-c3ccc(Cl)cc3)nn(C)c2s1,90.6%,44.7µM*,198.3%,93.3%,?
CCC(c1ccccc1)C(CC)c1cc(O)c(O)c(O)c1 (centres undefined),/,-15.8%,/,44.7µM*,/
CN(C)c1ccc(C(=O)OCC(=O)Nc2ccc(S(N)(=O)=O)cc2)cc1,-8.3%,?,-12.7%,44.7µM*,1.3%
Cc1ccc2oc(-c3cc(NC(=O)c4ccco4)ccc3Cl)nc2c1,/,79.4µM*,-0.6%,/,/
Cc1ccc2[nH]c(C)c(/C=C/c3cc[n+](C)cc3)c2c1,/,?,-8.0%,-31.1%,-36.0%
Cc1ccccc1-c1nc(NCc2cccs2)c2ccccc2n1,-14.3%,/,-13.8%,/,?
Fc1cccc(Cl)c1Cn1c(-c2cccs2)nc2ccccc21,/,?,-10.6%,/,/
Cc1cccc(C(=O)Nc2cccc(C(=O)OCc3cc(=O)n4nc(C5CC5)sc4n3)c2)c1,/,-5.8%,-5.4%,/,/
Brc1cccc(-c2nnn3c2nc(NCc2ccc4c(c2)OCO4)c2ccccc23)c1,/,7.2%,-17.7%,/,/
Cn1cc(C=O)c2cc(F)ccc21,i,22.1%,-3.0%,2.0%,26.7%
Oc1ccccc1-c1nc(/C=C/c2ccccc2Cl)nn1-c1ccccc1,/,-16.1%,-9.8%,/,/
Cc1cc(C(=O)CSc2nnc(-c3ccccc3)o2)c(C)n1CC1COc2ccccc2O1 (centres undefined),-9.0%,-11.3%,-0.6%,0.8%,0.8%
CC1=NN(c2ccccc2)C(=O)/C1=C/c1ccc(-c2ccc(C)c(C(=O)O)c2)o1,/,17.8µM*,/,?,/
CN(C)c1ccc(Cc2cc3c(O)ccc(O)c3cc(Cc3ccc(N(C)C)cc3)c2=O)cc1,/,39.8µM*,/,12.6µM*,/
Cc1ccc(-c2cc(C(=O)NCc3ccco3)c3ccccc3n2)o1,?,-3.9%,-21.5%,56.2µM*,31.6µM*
Cc1nc2ccc(NC(=O)c3cc([N+](=O)[O-])cc([N+](=O)[O-])c3Cl)cc2s1,-1.8%,0.3%,-14.8%,10µM*,3.8%
CCOc1cc(/C=C2\C(=O)N(Cc3ccc(C)cc3)C(C)=C2C(=O)OC)ccc1O,-0.7%,-4.5%,-13.3%,79.4µM*,-2.2%
Cc1ccc(/C=C2\C(=N)N3N=C(CC(=O)N4CCOCC4)SC3=NC2=O)o1,/,12.6%,-1.0%,-33.7%,17.4%
Cc1cccc(N2CCN(C(=O)NCc3noc4ccccc34)CC2)c1C,/,89.1µM*,-7.8%,/,/
CC1=C(C(=O)Nc2ccccc2)C(c2ccc(Cl)cc2)n2c(s/c(=C/c3cccc(OCC(=O)O)c3)c2=O)=N1 (centres undefined),4.3%,?,-22.9%,?,8.3%
COc1cc(NC(=S)NCCC(c2ccccc2)c2ccccc2)cc(OC)c1,-19.2%,79.4µM*,-13.2%,39.8µM*,7.1%
SMILES,RECQ1 inh,FEN1 inh,BLM helicase inh,WRN inhibitor,APEX1 inh
O=C(Cn1cnc2onc(-c3ccc(F)cc3)c2c1=O)N1CCN(c2ccc(F)cc2)CC1,/,3.6%,-5.4%,/,/
Cc1ccc(-n2ncc(C(=O)Nc3ccc4c(c3)OCCO4)c2C2CCN(C(=O)OC(C)(C)C)CC2)cc1C,/,-17.2%,-14.5%,/,/
c1cncc(-c2csc(-c3cccnc3)n2)c1,/,14.8%,2.1%,8.5%,22.9%
O=C1NN(c2ccccc2)C(=O)/C1=C/c1ccc(-c2ccc(C(=O)O)cc2)o1,/,50.1µM*,-7.3%,50.1µM*,-32.2%
C#CCOCCOCCOCCNc1nc(N2CCN(C(=O)CCCCCCCCCCNC(=O)[C@H](CCCCN)n3cc(CCO)nn3)CC2)nc(N2CCN(C(=O)CCCCCCCCCCNC(=O)[C@H](CCCN=C(N)N)n3cc(C[C@@H](C)CC)nn3)CC2)n1,/,22.4µM*,/,35.5µM*,?
Cc1cccc2cc(C#N)c(SCCN3CCCCC3)nc12,/,50.1µM*,/,-9.7%,/
CC(=O)C(C(C)=O)C(NC(=O)c1cccnc1)(C(F)(F)F)C(F)(F)F,-2.5%,9.6%,2.3%,89.1µM*,3.4%
CCC(C(=O)Nc1cc(OC)ccc1OC)n1c(C)c2cnn(-c3ccccc3)c(=O)c2c1C (centres undefined),/,-6.3%,-2.4%,/,/
Fc1ccc(/C=C2\CCCC3=C2Nc2ncnn2C3c2ccc(F)cc2)cc1 (centres undefined),-10.9%,-22.4%,-4.9%,50.1µM*,10.7%
CCCn1cc(S(=O)(=O)c2cccc(Cl)c2)c(=O)c2cc(F)c(N3CCCC3)cc21,/,9.3%,-2.9%,/,/
O=C1NC(=O)/C(=C/c2cccn2-c2ccc(P(=O)(O)O)cc2)N1,/,/,/,/,40.0%
CC(C)(C)c1ccc(Cn2cnc3c(cnn3C(C)(C)C)c2=O)cc1,/,14.1%,/,/,-6.7%
COc1ccc(/C=C2/CCC(CN3CCOCC3)C2=O)cc1 (centres undefined),/,9.6%,/,14.1µM*,/
Cc1cc(C)cc(NC(=O)N2CCC3(CC2)Oc2ccccc2C(=O)N3Cc2ccccc2F)c1,/,-1.8%,-5.2%,/,/
O=C1c2cccc3c(O)ccc(c23)C(=O)N1c1ccc(Cl)cc1,/,-18.6%,-2.2%,?,77.9%
CCOc1cc(/C=C2\N=C(SC)SC2=O)cc([N+](=O)[O-])c1OC(C)=O,i,50.1µM*,-2.4%,?,-9.4%
O=C(N/N=C/c1ccc(OCc2ccccc2)cc1)c1ccncc1,i,-4.1%,-2.8%,1.3%,2.7%
COc1ccc(-c2cn3cccnc3n2)cc1NC(=O)COc1ccccc1,/,-2.8%,1.3%,/,/
CC1=NOC(=O)/C1=C\c1ccc(-c2ccccc2Br)o1,-23.6%,39.8µM*,-20.7%,56.2µM*,-6.9%
CCNc1ccccc(C(=O)/C=C/c2ccc3c(c2)OCO3)c1=O,?,?,-21.2%,56.2µM*,-9.5%
CN1CCS/C1=C\C=C1/SC(=S)N(CC(=O)O)C1=O,1.0%,-13.4%,-1.4%,-5.6%,-1.3%

# Bioassay records: PubChem BioAssay, National Center for Advancing Translational Sciences (NCATS)
